Data taken from paper PMC5700166.
Residue numbers refer to the chain shown, from its start.

Tests used:
Assay in all cases: protein-binding microarray (PBM); PBM: ~300 nM protein, 6 mM HEPES pH 7.8, 80 mM KCl, 0.5 mM EDTA, 0.5 mM EGTA, 6% glycerol, 35 ng/ul poly-dIdC, 1% milk, 1 h, room temperature; Ap Aiptasia and Nv Nematostella (sea anemones) / Co Capsaspora / Aq Amphimedon (sponge) / Dm Drosophila / Hu human; RHD is the Rel homology domain; high values mean tight binding
Conditions in all cases: dsDNA, one strand shown
[1] = target: T1, GST-Ap-NF-kB RHD (Exaiptasia pallida (Aiptasia), UniProt A0A913YAJ5 2-422)
T1 sequence: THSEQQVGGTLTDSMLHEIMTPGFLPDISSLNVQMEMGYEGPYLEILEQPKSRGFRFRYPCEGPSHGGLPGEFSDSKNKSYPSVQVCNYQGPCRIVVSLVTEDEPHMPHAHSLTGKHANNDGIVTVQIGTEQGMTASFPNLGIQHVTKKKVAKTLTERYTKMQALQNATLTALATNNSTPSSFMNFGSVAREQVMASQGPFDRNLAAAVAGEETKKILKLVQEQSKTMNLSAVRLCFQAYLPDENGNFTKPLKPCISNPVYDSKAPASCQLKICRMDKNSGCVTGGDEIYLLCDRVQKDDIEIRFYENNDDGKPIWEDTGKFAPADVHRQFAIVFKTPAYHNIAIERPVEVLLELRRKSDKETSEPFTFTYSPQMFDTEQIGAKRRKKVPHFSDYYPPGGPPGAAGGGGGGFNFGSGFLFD

[2] = target: T2, GST-Nv-NF-kB (Cys allele) (Nematostella vectensis, UniProt E5G601 2-411)
T2 sequence: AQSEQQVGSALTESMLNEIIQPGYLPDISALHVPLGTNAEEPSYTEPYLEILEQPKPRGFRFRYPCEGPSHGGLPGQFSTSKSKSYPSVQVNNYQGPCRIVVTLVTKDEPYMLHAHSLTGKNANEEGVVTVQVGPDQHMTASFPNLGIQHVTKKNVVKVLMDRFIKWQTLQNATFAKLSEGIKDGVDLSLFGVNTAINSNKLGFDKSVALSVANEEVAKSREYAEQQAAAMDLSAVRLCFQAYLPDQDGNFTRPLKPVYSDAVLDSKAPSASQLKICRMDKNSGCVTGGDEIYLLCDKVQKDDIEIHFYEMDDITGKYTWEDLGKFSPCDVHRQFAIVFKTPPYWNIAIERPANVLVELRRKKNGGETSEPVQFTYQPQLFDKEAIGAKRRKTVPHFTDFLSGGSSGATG

[3] = target: T3, GST-Nv-NF-kB (Ser allele) (Nematostella vectensis, UniProt A7UNT2 2-411)
T3 sequence: T2 sequence with Q21R, C66S, S207N, E215Q, V217A, E225K, A268E, D399E

[4] = target: T4, GST-Co-NF-kB (Capsaspora owczarzaki, UniProt F1ARL5 200-546)
T4 sequence: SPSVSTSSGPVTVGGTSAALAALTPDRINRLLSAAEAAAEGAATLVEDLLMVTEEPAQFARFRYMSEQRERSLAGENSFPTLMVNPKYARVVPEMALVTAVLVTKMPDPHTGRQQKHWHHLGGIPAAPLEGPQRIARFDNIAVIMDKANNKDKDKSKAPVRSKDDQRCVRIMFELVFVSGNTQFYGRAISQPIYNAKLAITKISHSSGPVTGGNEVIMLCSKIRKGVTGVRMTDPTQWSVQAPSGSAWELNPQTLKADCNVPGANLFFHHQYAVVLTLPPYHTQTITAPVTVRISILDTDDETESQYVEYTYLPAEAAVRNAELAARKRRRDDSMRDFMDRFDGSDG

[5] = target: T5, GST-Dm-Relish (Drosophila melanogaster, UniProt Q94527 99-473)
T5 sequence: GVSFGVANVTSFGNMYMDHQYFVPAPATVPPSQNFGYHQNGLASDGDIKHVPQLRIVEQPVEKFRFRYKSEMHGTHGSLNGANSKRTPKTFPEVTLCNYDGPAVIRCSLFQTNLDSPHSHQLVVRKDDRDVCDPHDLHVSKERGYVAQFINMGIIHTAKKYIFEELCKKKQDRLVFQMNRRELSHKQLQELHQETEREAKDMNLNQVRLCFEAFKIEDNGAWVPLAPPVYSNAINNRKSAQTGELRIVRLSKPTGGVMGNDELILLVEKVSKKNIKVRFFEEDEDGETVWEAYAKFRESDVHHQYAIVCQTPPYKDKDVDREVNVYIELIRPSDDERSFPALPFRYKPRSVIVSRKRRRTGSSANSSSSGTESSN

[6] = target: T6, GST-Aq-NF-kB (Amphimedon queenslandica, UniProt A9Y5G7 2-389)
T6 sequence: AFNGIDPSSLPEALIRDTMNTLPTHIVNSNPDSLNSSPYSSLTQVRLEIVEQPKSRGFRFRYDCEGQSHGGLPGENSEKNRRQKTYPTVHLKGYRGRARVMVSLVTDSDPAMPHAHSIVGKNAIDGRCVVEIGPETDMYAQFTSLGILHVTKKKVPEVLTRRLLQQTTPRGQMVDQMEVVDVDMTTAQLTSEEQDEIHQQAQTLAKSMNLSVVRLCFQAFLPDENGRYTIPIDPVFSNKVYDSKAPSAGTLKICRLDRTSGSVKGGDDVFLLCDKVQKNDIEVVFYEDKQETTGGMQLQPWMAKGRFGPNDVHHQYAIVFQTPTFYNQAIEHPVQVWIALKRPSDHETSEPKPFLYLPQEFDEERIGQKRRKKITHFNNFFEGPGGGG

[7] = target: GST-Hu-p50 (Homo sapiens, UniProt P19838 7-356)
Sequence of GST-Hu-p50 (P19838 7-356): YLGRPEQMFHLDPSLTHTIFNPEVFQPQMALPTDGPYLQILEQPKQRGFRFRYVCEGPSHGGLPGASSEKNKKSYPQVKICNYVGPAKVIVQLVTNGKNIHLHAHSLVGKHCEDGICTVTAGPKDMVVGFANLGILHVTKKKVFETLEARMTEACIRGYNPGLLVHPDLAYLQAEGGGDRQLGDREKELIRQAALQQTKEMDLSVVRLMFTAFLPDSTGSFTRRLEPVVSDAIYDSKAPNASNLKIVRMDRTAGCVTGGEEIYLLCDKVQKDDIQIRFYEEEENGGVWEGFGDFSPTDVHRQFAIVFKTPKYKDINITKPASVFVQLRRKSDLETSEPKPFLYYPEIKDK

| Sequence | binding signal [1] [z-score] | binding signal [2] [z-score] | binding signal [3] [z-score] | binding signal [4] [z-score] | binding signal [5] [z-score] | binding signal [6] [z-score] | binding signal [7] [z-score] |
| --- | --- | --- | --- | --- | --- | --- | --- |
| CCGATTAACATCAGGGAAATCTATGATGTTAATCGGGTCTTGATTCGCTTGACGCTGCTG | 3.65 | 5.31 | 6.44 | 4.52 | 1.64 | 4.71 | 4.1 |
| CCGATTAACATCAGGGAAATTTATGATGTTAATCGGGTCTTGATTCGCTTGACGCTGCTG | 5.86 | 8.28 | 7.67 | 5.84 | 4.1 | 7.49 | 5.55 |
| CCGATTAACATCAGGGGGTTACCTGATGTTAATCGGGTCTTGATTCGCTTGACGCTGCTG | 8.27 | 6.63 | 5.92 | 4.04 | 9.18 | 8.61 | 5.51 |
| CCGATTAACATCAGAGAATTCCCTGATGTTAATCGGGTCTTGATTCGCTTGACGCTGCTG | 5.32 | 7.57 | 7.07 | 2.8 | 4.51 | 6.73 | 5.27 |
| CCGATTAACATCAGGGAAACACCTGATGTTAATCGGGTCTTGATTCGCTTGACGCTGCTG | 5.49 | 6.62 | 6.01 | 2.74 | 6.92 | 7.75 | 5.15 |
| CCGATTAACATCAGGGGGATAACTGATGTTAATCGGGTCTTGATTCGCTTGACGCTGCTG | 6.6 | 4.96 | 5.96 | 6.99 | 7.19 | 5.34 | 5.17 |
| CCGATTAACATCAGAGGATTCCCTGATGTTAATCGGGTCTTGATTCGCTTGACGCTGCTG | 3.72 | 4.52 | 4.31 | 2.44 | 7.61 | 4.43 | 2.84 |
| CCGATTAACATCAAAAATCCCGGTGATGTTAATCGGGTCTTGATTCGCTTGACGCTGCTG | 4.77 | 4.4 | 4.06 | 2.98 | 8.52 | 5.12 | 3.94 |
| CCGATTAACATCAGAGTATTCCCTGATGTTAATCGGGTCTTGATTCGCTTGACGCTGCTG | 3.08 | 2.98 | 3.2 | 2.71 | 2.22 | 3.06 | 1.6 |
| CCGATTAACATCAGAAATTCCCCTGATGTTAATCGGGTCTTGATTCGCTTGACGCTGCTG | 9.89 | 12.3 | 13.2 | 8.74 | 8.87 | 8.89 | 7.96 |
| CCGATTAACATCAGGAAACTCCCTGATGTTAATCGGGTCTTGATTCGCTTGACGCTGCTG | 5.65 | 7.91 | 4.86 | 1.88 | 5.39 | 9.07 | 5.86 |
| CCGATTAACATCACACATCCCCCTGATGTTAATCGGGTCTTGATTCGCTTGACGCTGCTG | 4.83 | 4.4 | 5.41 | 4.17 | 3.19 | 3.87 | 4.48 |
| CCGATTAACATCAAAAACCCCCGTGATGTTAATCGGGTCTTGATTCGCTTGACGCTGCTG | 9.67 | 8.8 | 8.78 | 4.41 | 10.8 | 8.35 | 7.43 |
| CCGATTAACATCAGACTTCCCCCTGATGTTAATCGGGTCTTGATTCGCTTGACGCTGCTG | 7.28 | 7.38 | 7.81 | 7.84 | 7.18 | 6.8 | 6.2 |
| CCGATTAACATCACAATTCCCCCTGATGTTAATCGGGTCTTGATTCGCTTGACGCTGCTG | 7.95 | 8.27 | 9.39 | 8.14 | 5.44 | 6.33 | 7 |
| CCGATTAACATCAAAAAATCCCATGATGTTAATCGGGTCTTGATTCGCTTGACGCTGCTG | 4.84 | 5.22 | 4.17 | 2.05 | 8.41 | 5.43 | 4.75 |
| CCGATTAACATCAGTAATCCCCATGATGTTAATCGGGTCTTGATTCGCTTGACGCTGCTG | 6.5 | 5.74 | 6.91 | 3.87 | 6.04 | 4.5 | 5.31 |
| CCGATTAACATCAGGGATTCCCCTGATGTTAATCGGGTCTTGATTCGCTTGACGCTGCTG | 13.9 | 13.2 | 15.4 | 6.68 | 11.2 | 11.5 | 8.74 |
| CCGATTAACATCAAAATTCCCACTGATGTTAATCGGGTCTTGATTCGCTTGACGCTGCTG | 3.89 | 5.68 | 5.15 | 4.31 | 5.55 | 4.54 | 4.27 |
| CCGATTAACATCAGAAAAGCCCCTGATGTTAATCGGGTCTTGATTCGCTTGACGCTGCTG | 7.38 | 9.78 | 7.32 | 1.37 | 8.04 | 7.96 | 6.71 |
| CCGATTAACATCAACAATTCCCCTGATGTTAATCGGGTCTTGATTCGCTTGACGCTGCTG | 7.89 | 8.85 | 10.8 | 7.14 | 5.11 | 5.93 | 6.81 |
| CCGATTAACATCAGGGGCAGTACTGATGTTAATCGGGTCTTGATTCGCTTGACGCTGCTG | 2.61 | 1.84 | 1.28 | 1.64 | 3.44 | 4.35 | 2.94 |
| CCGATTAACATCAGGATTTCCCCTGATGTTAATCGGGTCTTGATTCGCTTGACGCTGCTG | 10 | 11.1 | 11.4 | 7.55 | 9.64 | 9.68 | 7.53 |
| CCGATTAACATCAAGGATCCCCCTGATGTTAATCGGGTCTTGATTCGCTTGACGCTGCTG | 8.01 | 6.51 | 6.9 | 5.03 | 8.82 | 6.4 | 6.43 |
